KB-V1 cytotox – qHTS assay for MDR1-selective chemotherapeutics: Primary screen using the drug-selected MDR subline cells KB-V1. KB-V1 MDR cells viability, CellTiter-Glo, 72 h. Potency, µM (doses to about 46.1 µM), most hits filed as cytotoxic. hit rate 3.4% among 400,000; also: potency is read from the fitted curve at half-maximal effect; % is scaled to controls: 0 for no effect and ±100 for the full control effect; nearly all actives have a fitted effect of over 60% in size
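KB-V1 cells (P-gp-expressing MDR subline of KB-3-1) in phenol-red-free DMEM with 10% FBS were exposed to library compounds over a concentration series for 72 h at 37 degrees C. Viability read by CellTiter-Glo luminescence; concentration-effect curves fitted after normalization.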
KB-3-1 tox – qHTS assay for MDR1-selective chemotherapeutics: Primary screen using the parental adenocarcinoma cell KB-3-1; KB-3-1 viability, CellTiter-Glo ATP luminescence, 72 h; Potency, µM (series often up to 46.1 µM), actives largely listed as cytotoxic; hit rate 1.4% among 400,000; also: potency is read from the fitted curve at half-maximal effect; % is scaled to controls: 0 for no effect and ±100 for the full control effect; nearly all actives have a fitted effect of over 60% in size
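Viability of parental KB-3-1 cells, measured by CellTiter-Glo luminescence, followed a 72 h incubation at 37 °C with pinned compounds in phenol-red-free DMEM containing 10% FBS.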
SW480 rereplic – A quantitative high throughput screen for small molecules that induce DNA re-replication in SW480 colon adenocarcinoma cells. Potency, µM (doses to about 46.1 µM), for the others: top-dose re-replication activation, hits mostly activators. SW480 DNA re-replication, Hoechst DNA content imaging, 48 h. hit rate 1.8% among 340,000; also: potency is read from the fitted curve at half-maximal effect; % of control where 0% means no effect; nearly all actives have a fitted effect of over 55% in size
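DNA re-replication was detected as more nuclei of elevated Hoechst intensity after 48 hr exposure to compound (23 nL pinned per well of 250 cells).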
ASM inhibitor – Inhibitors of Secretory Acid Sphingomyelinase (S-ASM): qHTS. Potency, µM (doses to about 57.5 µM), without a hit: at the top dose activity change, negative = inhibition, usual class: inhibitors. placental ASM, HMU-PC fluorogenic substrate, 60 min. hit rate 0.006% among 340,000; also: potency is read from the fitted curve at half-maximal effect
Target sequence (P17405 47-631 limits assumed): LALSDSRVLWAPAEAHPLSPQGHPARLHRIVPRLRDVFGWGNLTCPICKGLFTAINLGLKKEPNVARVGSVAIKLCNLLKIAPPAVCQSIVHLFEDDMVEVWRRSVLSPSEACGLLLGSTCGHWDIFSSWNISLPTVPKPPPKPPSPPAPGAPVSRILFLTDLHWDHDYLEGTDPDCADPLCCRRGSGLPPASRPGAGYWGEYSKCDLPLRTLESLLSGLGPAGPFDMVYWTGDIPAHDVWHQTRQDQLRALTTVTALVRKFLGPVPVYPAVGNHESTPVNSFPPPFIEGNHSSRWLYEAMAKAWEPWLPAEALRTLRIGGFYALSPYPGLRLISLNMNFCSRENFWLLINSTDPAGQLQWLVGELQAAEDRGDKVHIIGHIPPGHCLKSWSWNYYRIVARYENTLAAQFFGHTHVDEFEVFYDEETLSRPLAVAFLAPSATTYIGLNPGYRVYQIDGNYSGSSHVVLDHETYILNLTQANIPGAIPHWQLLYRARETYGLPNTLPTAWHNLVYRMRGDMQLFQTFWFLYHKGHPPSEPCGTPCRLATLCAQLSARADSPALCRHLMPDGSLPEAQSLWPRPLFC
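Fluorogenic HMU-PC substrate (9 uM final) is turned over by placental ASM in 60 min at 37 C after a 10 min compound preincubation. Reaction ended by alkaline stop (pH 10), with fluorescence read at 386/447 nm.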
Giardia killer – Small Molecules that selectively kill Giardia lamblia: qHTS; Giardia lamblia trophozoite viability; activity change, % at 7.66 µM, hits read low; hit rate 0.15% among 340,000; AID 540267, 2011; in the data active = activity change below about -80%; inconclusive = between about -30% and that limit;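 also: parasites exposed to compound for two days anaerobically before the ATP read; % is scaled to controls: 0 for no effect and ±100 for the full control effect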
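Luminescent ATP signal served as the viability read-out, measured 15-30 min after adding ATP detection reagent to trophozoites that had been incubated with compounds for 48 hrs at 37 deg C anaerobically at 100 cells/well.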
MCF10A rerep – A quantitative high throughput screen for small molecules that induce DNA re-replication in MCF 10a normal breast cells | MCF 10A DNA re-replication, Hoechst nuclear intensity, 48 h | Potency, µM (top dose mostly 46.1 µM), without a hit: top-dose activity, positive = re-replication, actives largely listed as activators | hit rate 2.9% among 350,000 | AID 624296, 2012; also: potency is read from the fitted curve at half-maximal effect; % of control where 0% means no effect; nearly all actives have a fitted effect of over 50% in size
An asterisk follows results filed as active; i = inactive; ? = inconclusive; . = no result shown; [ ] = another dose, or the depositor's remark. Shown are actives, neighbours in structure and some others; about 6.9% of the full set was active somewhere. Unless noted, calls follow the shape of the dose curve; as a rule, active = well fitted curve in the direction sought with a large enough effect; inconclusive = small, poorly fitted or top-dose-only effect, or another doubt; inactive = no such curve, though single readings can be large; an effect the other way counts as inactive or inconclusive.

SMILES	KB-V1 cytotox	KB-3-1 tox	SW480 rereplic	ASM inhibitor	Giardia killer	MCF10A rerep
Cc1ccc(CNC(=O)CC(C)CC2=NS(=O)(=O)c3ccccc3N2)cc1 (configuration not stated)	i	i	.	.	.	.
O=C(Cc1cccs1)Nc1nnc(CCc2ccccc2)s1	18µM*	i	-1%	-5%	3	0%
COc1ccc(C(=O)/C=C/C(=O)N(Cc2ccccc2OC)C(C(=O)NC2CCCCC2)c2ccncc2)c(O)c1 (configuration not stated)	?	?	11%	0%	-15	?
CCCC12CN3CC(C)(CN(C1)C3c1ccc([N+](=O)[O-])o1)C2=O (configuration not stated)	i	i	-6%[9.22 µM]	4%	-87*	?
Cc1ccccc1C(=O)NC(CC(C)C)C(=O)NCC(C)(C)N1CCOCC1 (configuration not stated)	23µM*	i	-6%	4%	-3	-1%
O=C(c1cc(-c2ccncc2)nc2ccc(Cl)cc12)N1CCN(C(=O)C2CCCO2)CC1 (configuration not stated)	i	i	-7%	-1%	-22	2%
CCCN(CC(=O)Nc1ccccc1C)C(=O)c1nn(CC)c(=O)c2ccccc12	8.2µM*	i	-3%	-3%	1	-3%
S=c1[nH]nc(Cn2nnc3ccccc32)n1-c1ccccc1	i	i	3%	2%	3	2%
Cc1ccc(S(=O)(=O)c2nnn3c2nc(N2CCOCC2)c2sccc23)cc1C	i	i	.	.	.	.
COc1ccc(OC)c(S(=O)(=O)N2CCC(C(=O)Nc3cccc(C)c3)CC2)c1	?	i	-1%	-1%	-4	18%
COc1ccc(C(=O)NCc2cc(C)nc3ccccc23)cc1	i	18µM*	?	-3%	-16	?
COc1ccc(-c2ccc3oc(-c4ccc(OC)cc4)c(-c4ccc(OC)cc4)c3c2)cc1	i	i	-4%	13%	3	1%
O=S(=O)(Nc1ccc(F)cc1Cl)c1ccc(-c2cnc(C3CC3)o2)cc1	1.5µM*	1.2µM*	?	-19%	-1	1µM*
CCN1CCN(CCOc2ccc(Cl)cc2)CC1	i	i	12%	-2%	-7	?
Cn1c(SCC(=O)NC2CC2)nnc1-c1ccccc1Cl	i	i	6%	0%	?	-14%
O=C(COc1ccc(S(=O)(=O)NC2CCCCC2)cc1Cl)Nc1ccc2c(c1)OCO2	10µM*	?	2%	-19%	5	?
COc1ccc(N(C(=O)C(C)C)S(=O)(=O)c2ccc(Cl)cc2)cc1	18µM*	i	6%	0%	-5	-5%
CCSc1ccccc1C(=O)N1CCN(Cc2ccc3c(c2)OCO3)CC1	18µM*	i	1%	3%	-1	2%
Cc1ccc(C)n1-c1nnc(N2CCCC(C(=O)Nc3ccc(C(C)C)cc3)C2)s1 (configuration not stated)	i	i	.	.	.	.
Cc1ccc(/C=C2\SC(=S)N(CC(=O)Nc3cccnc3)C2=O)cc1	i	i	-13%	-2%	13	?
Cc1cccc(Cn2cnc3ccccc32)c1	?	i	5%[9.22 µM]	-2%	-11	2%
CC(C)c1nc(SCC(=O)Nc2nc3c(s2)CCCC3)c2ccccc2n1	15µM*	i	?	-7%	-14	?
NC1=NC(c2cccc(O)c2)n2c(nc3ccccc32)N1 (configuration not stated)	i	i	?	-1%	11	8%
COc1cccc(CNC(=O)Cc2ccc(-c3ccccc3)cc2)c1	?	?	?	0%	-8	10µM*
COc1ccc(C(CNc2nc(-c3cccnc3)nc3ccccc23)N(C)C)cc1 (configuration not stated)	i	i	245%	24%	-19	?
SMILES	KB-V1 cytotox	KB-3-1 tox	SW480 rereplic	ASM inhibitor	Giardia killer	MCF10A rerep
COc1cccc(C2=CC(c3ccccc3O)NC(C)(C)N2)c1 (configuration not stated)	i	i	.	.	-8	.
COc1ccc(COc2ccc(C3C(S(=O)(=O)c4ccccc4)CON3C)cc2OC)cc1 (configuration not stated)	i	i	-14%	2%	-21	-4%
COc1cc(N/N=C(\C)c2ccc(O)c(C)c2)nc(-c2ccccc2)n1	i	i	?	-13%	-9	?
COC(=O)c1c(SCC(=O)Nc2cc(C)cc(C)c2)[nH]c2ccccc2c1=O	i	?	.	.	.	.
Cc1ccc(C)c(N2CCN(C(=O)c3c4c(nc5ccccc35)C(=O)N(C3CCCCC3)C4)CC2)c1	i	i	.	.	.	.
COc1cccc(CN2CCC2(C)C(=O)Nc2cccc3cccnc23)c1F (configuration not stated)	7.3µM*	7.3µM*	.	.	.	.
COCCOC(=O)c1[nH]c2c(c1C)C(=O)CC(c1cccs1)C2 (configuration not stated)	1.5µM*	1.8µM*	2.6µM*	3%	-10	?
COc1ccc(/C=N/Nc2snc(SC)c2C#N)cc1OC	i	i	1%	-1%	2	8%
O=C(NCc1c(-n2cccc2)sc2c1CCCC2)Nc1cccc(C(F)(F)F)c1	i	i	.	.	.	.
OC(CNCCC1C=Nc2ccccc21)Cn1c2ccc(Cl)cc2c2cc(Cl)ccc21 (configuration not stated)	?	?	?	?	-14	5.2µM*
CC1(C)CC[C@]2(C(=O)O[C@@H]3OC(CO)[C@@H](O)[C@H](O)[C@H]3O)CC[C@]3(C)C(=CCC4[C@@]5(C)CC[C@H](O[C@@H]6OC(C(=O)O)[C@@H](O)[C@H](O)[C@H]6O)C(C)(C)C5CC[C@]43C)[C@@H]2C1 (some centres not stated)	i	i	-5%	-3%	8	18µM*
CCCCCCn1c(SCC(C)C)nc2c1c(=O)[nH]c(=O)n2C	10µM*	?	0%	-9%	-4	0%
O=C(Cc1cccc2ccccc12)Nc1nc2ccccc2[nH]1	18µM*	i	?	9%	11	0%
CN1CCN(c2cc3c(nn2)Oc2ccccc2N3C)CC1	.	.	-3%	.	.	3%
COc1cc(-c2nc3ccccn3c2NCc2ccccc2)ccc1SC1CCCCC1	?	?	29%	i	1	26µM*
O=C(CSc1nncn1-c1ccccc1F)NC1CCCCC1	21µM*	i	-3%	-4%	8	-2%
COc1cccc(C(=O)Nc2cccc(OCc3cc(=O)n4c5c(sc4n3)CCCC5)c2)c1	i	i	.	.	.	.
